ChEMBL document CHEMBL3988442, “University of Dundee, Small-Polar-MMV Screening Library” (2021)
Hit rate of the full screen: of about 48,000 compounds, about 13,000 (27%) showed an effect of 50% or more. Some of the results follow.

Test system: Wolbachia pipientis
Experiment: Anti-Wolbachia Cell-Based Screen
Type: functional
Set-up: scale not given: in the data most compounds retested in dose-response had high values
Settings: 5 µM

SMILES	Percent Effect
CS(=O)(=O)N1CCN(CC(O)COc2ccc(Cl)cc2)CC1 (stereo unspecified)	153.2%
Cn1cc(-c2cnc3n2CCC32CCN(S(=O)(=O)C3CC3)CC2)cn1.O=C(O)C(F)(F)F	2.089%
O=C(O)C(F)(F)F.O=C([C@@H]1COC[C@H]2CN(C3CCOCC3)C[C@H]21)N1CCOCC1	8.462%
COc1ccc(Cl)cc1-c1cc(NC(=O)C2COCCO2)[nH]n1 (stereo unspecified)	-1.485%
CC(=O)NCC(=O)N1Cc2cc(-c3cc[nH]n3)ccc2C1c1cnco1 (stereo unspecified)	-23.15%
O=C(C1=CC2(CCN(CCO)CC2)c2ccccc21)N1CCCC1.O=C(O)C(F)(F)F	-8.81%
Cc1cc(F)cc2c(NCC(C)(C)C(N)=O)c(C#N)cnc12	-8.15%
O=C1N(CCCc2ccccc2)CCCC1(O)CNCc1ccccc1 (stereo unspecified)	-2.179%
CC(C)OC[C@H]1CCC[C@]12CN(C(=O)C1CCOCC1)CCO2	106.2%
CCCC1c2cccn2CCN1S(=O)(=O)N1CCOCC1 (stereo unspecified)	118.3%
COc1ccc(Cl)cc1-n1c(COC(C)C)n[nH]c1=O	9.918%
CCO[C@@H]1CC[C@H]2[C@H]1OCCN2Cc1ccc(F)cc1	96.26%
NC(=O)COc1cccc(C(=O)Nc2cnc3n2CCCC3)c1	11.29%
Cn1ccc(C(=O)N2CCC(Cc3cnc4[nH]ccc4c3)CC2)n1	-9.979%
Cc1ccccc1N1CCN(C(=O)c2cccnc2-n2cncn2)CC1	25.7%
O=C1O[C@@H]2CN(Cc3cccnc3)C[C@@H]2N1CCCN1CCOCC1	7.451%

SMILES	Percent Effect
O=C(NCc1ccc2c(c1)OCCO2)N1CCC(CO)CC1	-3.134%
CC(C)NC(=O)CN(C1CC1)C(C)C1CC1 (stereo unspecified)	-3.628%
Cc1cnn(CC2CCCCN2C(=O)Cc2csc(C)n2)c1 (stereo unspecified)	1.923%
CC(C(=O)N1CCc2ccccc2C1)n1cc(Br)cn1 (stereo unspecified)	4.145%
CN(C)c1ccc(NC(=O)CN2CCS(=O)(=O)CC2)cn1	10.44%
Oc1c(F)cc(CNc2cccc(-c3nnc[nH]3)c2)cc1F	3.752%
CC(C)(C)OC(=O)N1CCN(S(=O)(=O)CCCC#N)C2(CCCCC2)C1	111.4%
N#Cc1ccc(CCC(=O)N2CCCC(n3cncn3)C2)cc1 (stereo unspecified)	122.1%
COC(=O)C(C)Sc1nnnn1C1CCOCC1 (stereo unspecified)	-41.77%
COc1ncccc1CNC(=O)NCCNC(=O)c1ccco1	0.6647%
CCS(=O)(=O)N1Cc2c(Cn3cccc3)nn(C(C)C)c2C1	3.857%
O=C(CCO)N1CCOC2(CCCN(C(=O)c3ccco3)C2)C1 (stereo unspecified)	-2.214%
O=C(Cc1ccccn1)N1C[C@@H](Oc2cccnc2)[C@H]2OCCC[C@H]21	93.72%
COc1c(Br)cccc1CCNC(=O)c1ncoc1C	-6.421%
CCOC(=O)CNC(=O)N1CCOC(CCc2ccccc2)C1 (stereo unspecified)	-4.892%
